Mtb BioA inh: inhibitors of Mycobacterium tuberculosis BioA enzyme. 0.096% of 360,000 active. purified M. tuberculosis BioA enzyme, plate reader. inhibition, % at 9.99 µM; in the data active = inhibition above about 40%; inconclusive = no clear call, values can overlap the other calls
PfHsp40 rescue: compounds rescuing yeast from Plasmodium falciparum HSP40 toxicity; S. cerevisiae expressing PfHsp40, growth rescue, ATP luminescence; growth rescue, % at 12.5 µM; 0.68% of 340,000 active; in the data active = growth rescue above about 28%, passing the limit was not always enough; inconclusive = no clear call, values can overlap the other calls;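 also: yeast W303a lacking pdr1 and pdr3 grown in galactose medium; growth measured after three days at 30 °C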
Mtb bLac sens: beta-lactam sensitization of Mtb H37Rv; inhibition, % at 25 µM; AID 434955; 0.27% of 330,000 active; M. tuberculosis H37Rv growth with meropenem, percent inhibition; call rule not given here;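 also: growth measured after seven days incubation then overnight dye step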
ugtP null kill: compounds lethal to S. aureus RN4220 ugtP deletion mutant | growth inhibition, % (no concentration beside the values) | 0.54% of 330,000 active | OD600 growth, 16 h; in the data active = growth inhibition above about 68%
Sa RN4220 lethal: kills Staphylococcus aureus RN4220 | S. aureus RN4220 growth, OD600, 16 h | inhibition, % (concentration not given with the values) | 0.33% of 330,000 active | AID 1259311; in the data active = inhibition above about 85%
Numbers stand for hits; 0 = inactive; ? = inconclusive; - = not tested or not shown; ! = not confirmed by another sample. Sampled rows, rich in hits. Any-hit rate of the full collection: about 0.9%.

SMILES	Mtb BioA inh	PfHsp40 rescue	Mtb bLac sens	ugtP null kill	Sa RN4220 lethal
O=S(=O)(c1ccc(Cl)cc1)N1CCN(Cc2ccc(O)c3ncccc23)CC1	-	102	0	0	0
CCCS(=O)(=O)c1nnnn1-c1cccc(OC)c1	0	408	0	0	0
Cc1ccc(C)c(-n2sc3ccc(F)cc3c2=O)c1	0	0	0	-	-
CCc1ccc(-c2cn(C3CCCCC3)c(=S)[nH]2)cc1	-	91	0	0	0
O=C(CC1CC=CCC(NC(=O)OCC2c3ccccc3-c3ccccc32)C(=O)OCC2CCCN2C1=O)NC(CO)Cc1ccccc1 (stereo not given)	-	-	-	0	0
Cc1ccc(-c2nc3c(Cl)cc(Cl)cc3c(=O)n2O)cc1	0	?	0	99	99
Cc1cccc(/C(N)=N/OC(=O)Cc2cccc3ccccc23)c1	-	0	0	0	0
O=C1C(Cl)=C(Nc2ccccc2O)C(=O)N1c1ccccc1	0	0	0	0	0
CCCOc1cccc(-c2nn(-c3ccccc3)cc2/C=C(\C#N)C(=O)NCCCn2ccnc2)c1	0	45.2	0	0	0
O=C(Nc1ccc(Cl)cc1C(=O)O)c1ccc2c(c1)C(=O)N(Cc1ccco1)C2=O	0	0	0	99.8	0
CCCCOc1ccc(-c2csc(N)n2)cc1[N+](=O)[O-]	-	141	0	0	0
O=C(NC1CCSc2ccccc21)c1cc([N+](=O)[O-])ccc1N1CCOCC1 (stereo not given)	0	36	0	0	0
CCn1nc(C)c(Br)c1C(=O)Sc1ccccc1Cl	0	0	0	86.8	0
CCCCN1C(=N)N([C@@H](C)CN2CCC[C@H]2CN2C(N)=NC[C@H]2CC(C)C)C[C@H]1Cc1ccccc1	0	0	0	-	-
COc1ccc(C=O)cc1C1=CC(=O)CC(c2ccc(Cl)cc2)C1 (stereo not given)	-	-	-	0	0
C[C@@H]1C[C@@H]([C@H](O)CC2CC(=O)NC(=O)C2)C(=O)[C@@H](C)C1	0	40	0	-	-
CC(=O)Nc1ccc(Nc2cc(C(C)C)nc3c(-c4ccccc4)c(C)nn23)cc1	-	97	0	0	0
Cn1c(COc2cccc3ccccc23)nnc1SCC(=O)OC1CCCCC1	0	0	0	92	97
COc1cc([N+](=O)[O-])c2ncsc2c1	-	0	0	0	0
Cc1nn(-c2cc(C)c3ccccc3n2)c2c1C1C(C2)C1(C)C (stereo not given)	0	0	0	82.7	0
O=C(C1CCN(C2CC(=O)N(c3cccc(Cl)c3)C2=O)CC1)N1CCCC1 (stereo not given)	0	468	0	-	-
CCC(C)(C)c1ccc(OCCCC[n+]2cccc(C)c2C)c(C(C)(C)CC)c1	0	44.9	0	100.5	100.8
CC1(C)C2CCC1(C)C(OCC[N+](C)(C)CC(=O)OC1CCCCC1)C2 (stereo not given)	0	0	0	100	0
CCOC(=O)c1cnc(-c2ccccc2)nc1Oc1ccccc1	0	0	0	86	0
NC(=O)C1=CC(c2coc3ccccc3c2=O)CC(OCc2ccc(CO)cc2)O1 (stereo not given)	-	-	-	0	0
SMILES	Mtb BioA inh	PfHsp40 rescue	Mtb bLac sens	ugtP null kill	Sa RN4220 lethal
O=C(O)CC/C(=N/Nc1ccc([N+](=O)[O-])cc1)C(=O)O	-	135	0	-	-
C=CCn1c(COc2ccccc2)nnc1SCC(=O)N/N=C/c1cc(Cl)ccc1O	0	44	0	-	-
COc1cccc(-n2c(SCc3ccccn3)nc3c(c2=O)SCC3)c1	-	62	0	0	0
CC(=O)c1ccc2c(c1)C1C(Cl)C(Sc3ccccc3[N+](=O)[O-])CC1C(C(=O)O)N2 (stereo not given)	-	0	0	0	0
COC(=O)C1=C(c2ccc(S(C)(=O)=O)cc2)C[C@@H]2CC[C@H]1N2C(=O)N1CCCCC1	0	78	0	-	-
Cc1ccc(C(=O)CC(=O)c2ccc(C(C)(C)C)cc2)cc1	0	36.3	0	0	0
CN(C(=O)c1cccc(Nc2ccc(-c3ccc4c(c3)OCCO4)nn2)c1)C1CCCCC1	0	0	0	99	88
O=C(Oc1cc(=O)oc2c1c(=O)n1c3c(cccc23)CC1)c1ccc(F)cc1	0	-	0	-	-
CC(=O)Nc1ccc(Nc2cc(C)nc3c(-c4ccccc4)c(C)nn23)cc1	-	0	0	0	0
C=CC1c2c(F)cccc2N(S(=O)(=O)c2ccc(C)cc2)C(c2ccc(C(=O)OC)cc2)C1(C#N)C#N (stereo not given)	-	-	-	0	0
CC(C)(C)c1cc(C(c2cccnc2)N2CCN(CCO)CC2)cc(C(C)(C)C)c1O (stereo not given)	0	30	0	0	0
Cc1cc(O)c(C(=O)/C=C/c2cccc([N+](=O)[O-])c2)c(=O)o1	0	0	0	-	-
CCCCCCc1ccc(N2CC(CCCCC)C(CC(=O)NCc3ccccc3)C2=O)cc1 (stereo not given)	-	-	-	0	0
CC(CN1CCCC1CN1C(N)=NCC1Cc1ccccc1)N1CC(Cc2ccccc2)N(CCCC2CCCC2)C1=N (stereo not given)	-	-	-	100	101
COC(=O)C1=C(c2ccc(F)cc2F)CC2CCC1N2C(=O)NCCOc1ccccc1Cl (stereo not given)	-	-	-	0	0
O=C1CCC(C(=O)N2CSCC2C(=O)O)N1 (stereo not given)	-	-	-	0	0
O=C(Oc1cc(=O)oc2c1c(=O)n1c3c(cccc23)CC1)c1ccccc1	-	0	0	82	0
O=S1(=O)CCOCC(c2ccccc2)N1Cc1ccccc1 (stereo not given)	-	-	-	0	0
CCc1ccc2c(c1)C1(NN=C(c3ccc(C)cc3)S1)C(=O)N2 (stereo not given)	0	0	0	0	0
[N-]=[N+]=NC1CC(n2ccc(=O)[nH]c2=O)OC1CO (stereo not given)	-	-	-	0	0
C=CCN1CCc2cc(O)c(O)cc2C(c2ccccc2)C1 (stereo not given)	0	0	0	0	0
NC(=O)C(Cc1cc2ccccc2s1)NC(=O)C1CC2(CC(c3cccc(NC(=O)C4CCC(=O)N4)c3)=NO2)CN1C(=O)C=Cc1c(F)cccc1Cl (stereo not given)	-	-	-	0	0
Nc1nonc1C(=O)N/N=C/c1cc(Br)ccc1O	-	167.9	0	-	-
O=C(CSc1nc2[nH]c(=O)cc(O)c2s1)Nc1cc(Cl)cc(Cl)c1	0	0	0	0	0
COc1cc2c(cc1O)C1Cc3cc(OC)c(OC)cc3C(C2)N1C (stereo not given)	-	-	-	0	0
SMILES	Mtb BioA inh	PfHsp40 rescue	Mtb bLac sens	ugtP null kill	Sa RN4220 lethal
O=C(Nc1ccccc1)C(Cl)C(=O)c1ccccc1 (stereo not given)	0	0	0	92	0
O=[N+]([O-])c1cc(C(F)(F)F)ccc1NCCNC(=S)Nc1ccc(Cl)cc1	-	?	0	90	85
N#CC(=Cc1cn(CC(=O)O)c2ccccc12)C(=O)NCc1ccccc1	-	-	-	0	0
COc1ccc(C2=CC(=O)CC(c3ccc(OC)c(OC)c3)C2)cn1 (stereo not given)	-	-	-	0	0
CN1CC2C3C(=O)N(C)C(=O)C3[C@](C)(C1=O)N2C(=O)c1ccc(F)cc1 (stereo not given in full)	-	-	-	0	0
O=[N+]([O-])c1cccc(-c2cc(-c3cc(Br)ccc3O)[nH]n2)c1	0	285	0	0	0
COc1cccc(CN2C(=O)C3Cc4c([nH]c5ccccc45)C(C)(C)N3C2=O)c1 (stereo not given)	-	-	-	0	0

Assay outcomes as filed in PubChem.
